Values joined by “and” are separate entries in the source; they are usually repeats but may differ in a detail not shown here. Equal entries are not always repeated. Inconclusive results are not listed. A number with no mark means an inactive call. Active and inactive are the calls of the source. Calls come from the whole dose curve; as a rule, active = well fitted cell-killing curve with a large enough effect in the repeat runs; inconclusive = weak or mixed curves, or effect the other way; inactive = no such curve, though single readings can be large or run the other way.
Test: qHTS assay for identifying genotoxic compounds that show differential cytotoxicity against isogenic chicken DT40 cell lines with known DNA damage response pathways - Rev3 mutant cell line (AID 743014); note: nearly all actives have a fitted effect of over 55% in size
Settings: chicken DT40 Rev3-/- viability, CellTiter-Glo, 40 h; series mostly up to 68.4 µM; activity, negative = cytotoxicity: at the top concentration
From the text: National Center for Advancing Translational Sciences [NCATS]
NIH Chemical Genomics Center [NCGC]
U.S. Environmental Protection Agency [EPA]
National Institutes of Environmental Health Sciences [NIEHS]
National Toxicology Program [NTP]
U.S. Food and Drug Administration [FDA]
DNA repair pathways play a critical role in cellular homeostasis by repairing DNA damage induced by endogenous processes and xenobiotics. Isogenic chicken DT40 cell lines deficient in different DNA repair pathways can be used to identify genotoxic compounds and aid in characterizing the nature of the DNA damage induced. Two DNA repair-deficient cell lines with disrupted genes, Rad54/Ku70 or Rev3, were used to screen the Tox21 10K compound library. Possible genotoxicity was based on the presence of a significant increase in cytotoxicity in one or more of the DNA repair-deficient cell lines compared to that observed in the parental DNA repair-proficient cell line. CellTiter Glo viability assay (Promega, Madison, WI) was used to measure cell viability in these cells after compound treatment. This assay includes the data from the Rev3 mutant cell line.
Tox21 Assay Protocol Summary:
300 DT40 mutant cells in 5 uL/well were dispensed into white, solid-bottom 1536-well plates using a Multidrop Combi (ThermoFisher Scientific, Waltham, MA) dispenser. After the assay plates were incubated at 37 C/5% CO2 for approximately 0.5 hour, 23 nL of compounds dissolved in DMSO, positive controls or DMSO only was transferred into the assay plate by a pintool work station (Kalypsys, San Diego, CA). The assay plates were incubated at 37 C/5% CO2 for 40 hours. After 5 uL per well of CellTiter-Glo reagent was added into each well of the assay plates, the plates were incubated for 30 min at room temperature and the luminescence intensity of the plates was measured using a ViewLux (PerkinElmer, Shelton, CT) plate reader.
% is set by controls: 0 for no effect and ±100 for the full control effect; potency is the fitted concentration of half-maximal effect.

Compound | activity, negative = cytotoxicity | Potency
CC(C)(C)C(=O)OCOC(=O)[C@@H]1N2C(=O)[C@@H](NC(=O)[C@H](N)c3ccccc3)[C@H]2SC1(C)C | 15.8% [at 31.4 µM] | 
O=C(O)c1cc(O)c2c(c1)C(=O)c1cccc(O)c1C2=O | 4.32% [at 95 µM] | 
CCN(C(=O)c1cc(C)cc(OC[C@H](C)Nc2ccncc2)c1)C(C)C |  | 19.1 µM (active)
O=C(NOCC1CC1)c1ccc(F)c(F)c1Nc1ccc(I)cc1Cl |  | 29.8 µM (active)
O=C(O)c1ccc(Cl)c(Cl)c1 | 5.58% | 
CNC(=O)c1ccccc1 | 13.5% | 
Oc1ccc2cc(SSc3ccc4cc(O)ccc4c3)ccc2c1 |  | 19.4 µM (active) and 21.7 µM (active)
CC[C@@]1(O)C(=O)OCc2c1cc1n(c2=O)Cc2cc3c(CN(C)C)c(O)ccc3nc2-1 |  | 1.19 µM (active)
CCN1/C(=C/C=C/c2sc3ccccc3[n+]2CC)Sc2ccccc21 |  | 0.0298 µM (active)
COc1ccc(CN2CCN(C(c3ccc(F)cc3)c3ccc(F)cc3)CC2)c(OC)c1OC |  | 5.96 µM (active)
CCCCCOC(=O)CCCC | -9.97% | 
NC(=O)CC[C@@H]1NC(=O)[C@H](Cc2ccccc2)NC(=O)[C@H](Cc2ccc(O)cc2)NC(=O)CCSSC[C@@H](C(=O)N2CCC[C@H]2C(=O)N[C@@H](CCCN=C(N)N)C(=O)NCC(N)=O)NC(=O)[C@H](CC(N)=O)NC1=O |  | inactive
Cc1cc2c(cc1C(F)(F)F)N(C(=O)Nc1ccc(Oc3cccnc3C)nc1)CC2 |  | 0.781 µM (active)
O=[N+]([O-])c1ccccc1Nc1ccccc1 | 2.17% | 
CCCC/C=C/CCCCO | -19% | 
COC(=O)C1=C(C)NC(C)=C(C(=O)OCC(C)C)C1c1ccccc1[N+](=O)[O-] (stereo not given) |  | 10.6 µM (active) and 4.33 µM (active)
Oc1cc2ccccc2c2ccccc12 |  | 1.72 µM (active)
Cc1cc(CCN2CCN(c3nsc4ccccc34)CC2)cc2c1NC(=O)CC2(C)C |  | 5.45 µM (active)
CCCCCCCC/C=C\CCCCCCCCOCCO |  | 5.62 µM (active)
CCCCC(CC)CN=C(N)NC(N)=NCCCCCCN=C(N)NC(N)=NCC(CC)CCCC (stereo not given) |  | 11.9 µM (active)

Compound | activity, negative = cytotoxicity | Potency
CCCCCCCCCCCCc1ccc(O)cc1 |  | 7.7 µM (active)
Nc1c(Cl)cc(Cl)cc1Cl | -1.31% | 
CCCCCCCCOC(=O)c1ccc(O)cc1 |  | 60.9 µM (active)
N=C1N=C(N)c2cc3ccccc3cc21 |  | 27.3 µM (active)
O=c1cccccc1O |  | 27.8 µM (active)
O=c1[nH]sc2ccccc12 |  | 0.433 µM (active)
C=C(C)C(=O)OCC(O)COc1ccc(C(C)(C)c2ccc(OCC(O)COC(=O)C(=C)C)cc2)cc1 (stereo not given) |  | 6.86 µM (active)
CC1=NC(C)OC1C (stereo not given) | -24.9% | 
Oc1ccc2c(c1)-c1ccccc1C2 |  | 54.5 µM (active)
CC(C)CCCCCCCCCCCCCCC(=O)O | 1.86% | 
CC(C)(C)c1ccc(C(=O)CCCN2CCC(OC(c3ccccc3)c3ccccc3)CC2)cc1 |  | 5.31 µM (active)
COc1cc(-c2ccc(N=C=O)c(OC)c2)ccc1N=C=O | 1.53% | 
COc1ccc(-c2ccc3cc(C(=O)O)ccc3c2)cc1C12CC3CC(CC(C3)C1)C2 | -15.1% | 
N/C(=N\N=C\c1ccc(Cl)cc1)N/N=C/c1ccc(Cl)cc1 | -2.98% | 
Nc1ccccc1O |  | 6.77 µM (active)
Cc1cc(O)c(C(C)(C)C)cc1Sc1cc(C(C)(C)C)c(O)cc1C |  | 12.2 µM (active)
CCCCN(CCCC)c1ccc(C(=O)c2ccccc2C(=O)O)c(O)c1 | 2.88% [at 95 µM] | 
O=C(Nc1cccc([N+](=O)[O-])c1)c1cc2ccccc2cc1O |  | 2.17 µM (active)
CCN(C(=O)N(CC)c1ccccc1)c1ccccc1 |  | 7.7 µM (active)
CCCCCCCCCCCCCCCC(=O)OC[C@H](O)[C@H]1OC(=O)C(O)=C1O | 1.89% | 
